Results as given in PubChem BioAssay (NCI).
About 79,000 compounds went through this panel and 15% of them were active in at least one assay; those are over-represented in the sample as a whole. The source made the active and inactive calls. Rule as the data show it: active = growth inhibition above about 70%; inactive = the rest.

Assays:
[1] = NCI Yeast Anticancer Drug Screen. Data for the rad50 strain (AID 155);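 also: 0% = growth of vehicle-only cultures of the same strain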; settings: S. cerevisiae rad50 strain growth inhibition; at 50.0 µM; stronger effect = higher value
Summary of the method: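 A DNA repair-deficient yeast mutant serves as the test organism; compound-induced growth inhibition is calculated against vehicle-treated cells.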

[2] = NCI Yeast Anticancer Drug Screen. Data for the mec2-1 strain (AID 157); settings: S. cerevisiae mec2-1 strain, at 50.0 µM, stronger effect = higher value
Summary of the method: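 Compounds were applied to mec2-1 yeast cells. Their growth was then compared with that of vehicle-treated cultures to give growth inhibition.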

[3] = NCI Yeast Anticancer Drug Screen. Data for the sgs1 mgt1 strain (AID 161);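 also: 0% = growth of cultures given vehicle only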; settings: S. cerevisiae sgs1 mgt1 strain, at 50.0 µM, stronger effect = higher value
Summary of the method: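 This yeast growth screen uses a strain with defined DNA-repair lesions; compound-treated growth is compared with vehicle-treated growth.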

[4] = NCI Yeast Anticancer Drug Screen. Data for the cln2 rad14 strain (AID 165);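 also: 0% = growth equal to vehicle treated cultures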; settings: S. cerevisiae cln2 rad14 strain, at 50.0 µM, stronger effect = higher value
Summary of the method: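 Strain: cln2 rad14 yeast, altered in cell cycle control and DNA damage repair. Read-out: growth inhibition vs vehicle.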

[5] = NCI Yeast Anticancer Drug Screen. Data for the bub3 strain (AID 167); settings: S. cerevisiae bub3 mutant strain, at 50.0 µM, stronger effect = higher value
Summary of the method: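 Inhibition values come from growth of compound-treated mutant yeast normalised to vehicle-treated controls.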

[6] = NCI Yeast Anticancer Drug Screen. Data for the mlh1 rad18 strain (AID 175); settings: S. cerevisiae mlh1 rad18 strain growth inhibition; at 50.0 µM; stronger effect = higher value
Summary of the method: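 A repair-deficient yeast strain is exposed to test compound, and growth is scored relative to vehicle-treated controls.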

Measured: growth inhibition

O=c1[nH]c(Nc2ccc(F)c(Cl)c2)nc2nc[nH]c12
inactive: [1] 4.4% | [2] 6.85% | [3] 4.6% | [4] -4.75% | [5] 2.55% | [6] -23.7%

CC(=O)NC1=NC(=O)/C(=C/Cc2cccs2)N1C
inactive: [1] 6.8% | [2] 16.1% | [3] 1.55% | [4] -5.55% | [5] -23.8% | [6] -25.4%

CCCOC(=O)c1ccccc1C=O
inactive: [1] -12.1% | [2] -3.5% | [3] -18.6% | [4] -49.9% | [5] -10.3% | [6] 23.4%

N#Cc1c(N)nc2c3c1NC(=O)C(C(N)=O)C3c1ccccc1O2 (stereo unspecified)
inactive: [1] 6.1% | [2] -3.15% | [3] 5.95% | [4] 2% | [5] -2.6% | [6] -22.4%

CSC(C(=O)O)c1cc(-c2c(Cl)cccc2Cl)no1 (stereo unspecified)
inactive: [1] -1.95% | [2] 23.8% | [3] 29% | [4] 8.85% | [5] 24.4% | [6] 22.9%

Cc1cc(Br)ccc1Br
inactive: [1] 34.6% | [2] 19.3% | [3] -1.75% | [4] -36.4% | [5] -4.3% | [6] 8.6%

Cc1ccc(S(=O)(=O)c2cc3ccccc3oc2=O)cc1
inactive: [1] -1.25% | [2] 1% | [3] -8.2% | [4] -40% | [5] -11.2% | [6] -9.65%

Cc1cccc(C(C)(C)C)c1NC(=O)/C(Cc1nc2ccc([N+](=O)[O-])cc2[nH]c1=O)=N/NC(=O)C[N+](C)(C)C
inactive: [1] 6.4% | [2] -10.4% | [3] -9.1% | [4] -17.4% | [5] -18.9% | [6] -22.6%

O=C(O)C(Cc1c[nH]c2ccccc12)N1C(=O)c2ccccc2C1=O (stereo unspecified)
inactive: [1] 18.5% | [2] 26.6% | [3] -8.15% | [4] -12.3% | [5] -2.5% | [6] 28.6%

Cc1ccnn1CCc1ccc(Cl)cc1Cl
inactive: [1] 18.1% | [2] 15.3% | [3] 34.1% | [4] 11.4% | [5] 29.5% | [6] -4.55%

CCc1cc(Cc2cc(CC)c(NC(=O)C(=O)CC(=O)c3sc(-c4cccnc4)nc3C)c(CC)c2)cc(CC)c1NC(=O)C(=O)CC(=O)c1sc(-c2cccnc2)nc1C
inactive: [1] -26.8% | [2] -26.9% | [3] -27.8% | [4] -0.05% | [5] -35.9% | [6] -19.8%

O/N=C(/Cc1ccccc1)c1ccccc1
inactive: [1] 26.6% | [2] 33.6% | [3] 11.1% | [4] -17.1% | [5] 5.15% | [6] 17.8%

COc1n[n+]([O-])c(OC)cc1[N+](=O)[O-]
active: [6] 76.7%
inactive: [1] 51.7% | [2] 33.6% | [3] 33.9% | [4] 15% | [5] 17.6%

CCN(CC)c1ccc(N=C2C=CC(=O)C(C)=C2)c(C)c1
inactive: [1] -3.05% | [2] -14.6% | [3] -0.9% | [4] -23.4% | [5] 11.8% | [6] 3.05%

C(=C\c1cccc2ccccc12)/c1ccc(-c2ccccc2)cc1
inactive: [1] -5.9% | [2] -45% | [3] -0.75% | [4] 12.1% | [5] -3.45% | [6] 5.75%

Cc1cccc2c3c(ccc12)C(=O)OC3=O
inactive: [1] -0.3% | [2] -2.85% | [3] 4.1% | [4] -22.3% | [5] -6.5% | [6] 4.25%

CC(=O)N1CC(C)CC2OC3(CCC4C5CCC6CC(=O)CCC6(C)C5C(=O)C4C3C)C(C)C21 (stereo unspecified)
inactive: [1] -0.65% | [2] -13.1% | [3] -9.15% | [4] -0.75% | [5] -5.9% | [6] -3.75%

O=C1CC2(CCc3ccccc32)C(=O)N1CN1CCN(CCO)CC1 (stereo unspecified)
inactive: [1] 12.6% | [2] -5.8% | [3] 3.9% | [4] 9% | [5] 7.15% | [6] 11.9%

c1ccc(Cn2nnc(-c3ccccc3)n2)cc1
inactive: [1] 19.3% | [2] 8.45% | [3] 5.3% | [4] -10.3% | [5] 32.9% | [6] 18.4%

CCC(C(=O)O)(C(C)C)C(C)C
inactive: [1] 5.8% | [2] 30.9% | [3] 12.9% | [4] 12.4% | [5] -0.05% | [6] 8.1%

CC(=O)N1c2ccccc2C2=NN(C)C(=N)SC21 (stereo unspecified)
inactive: [1] -27.6% | [2] -5.7% | [3] -27.3% | [4] -7.65% | [5] -5.2% | [6] 1.65%

COC(=O)NC1CC/C=C\CCC1I (stereo unspecified)
inactive: [1] 12.8% | [2] 10% | [3] 8.1% | [4] 12.9% | [5] 22.9% | [6] 4.7%

CNC(C#N)c1ccco1 (stereo unspecified)
inactive: [1] 11.3% | [2] -17.2% | [3] 16% | [4] 8.4% | [5] 13.4% | [6] 22.1%

NCCNc1ncnc2ccccc12
inactive: [1] -13.1% | [2] 16.1% | [3] -1.75% | [4] -11.6% | [5] -1.35% | [6] -5.2%

COc1cc([N+](=O)[O-])c(C)cc1Br
inactive: [1] 3.55% | [2] 3.75% | [3] 4.45% | [4] -18.3% | [5] -10.5% | [6] 9.45%

Clc1cccc2[nH]c(-c3ccncc3)nc12
inactive: [1] -18.1% | [2] -15.1% | [3] -15.4% | [4] -10.8% | [5] 2.95% | [6] -5.75%

C=CC(OC(=O)/C=C/C)OC(=O)/C=C/C
inactive: [1] 16.9% | [2] 0.85% | [3] 6.8% | [4] 12.6% | [5] 20.1% | [6] 21.6%

C[Si](C)(CCCOCC1CO1)O[Si](C)(C)CCCOCC1CO1 (stereo unspecified)
inactive: [1] 26.9% | [2] -29.4% | [3] -5.05% | [4] 17.6% | [5] -8.4% | [6] -31.1%

O=C(O)CCNCCO
inactive: [1] -3.5% | [2] 13.4% | [3] 5.1% | [4] -18.6% | [5] 20.1% | [6] 2.45%

O=[N+]([O-])c1ccc2nc(NCCCO)c3ccccc3c2c1
inactive: [1] 8.2% | [2] 11.3% | [3] 3.85% | [4] -0.9% | [5] 12.1% | [6] 12.1%

Cc1ccc(N2C(=O)/C(=C3\Sc4c(nc(C)n(C)c4=O)N3c3ccccc3)SC2=S)cc1
inactive: [1] -20.9% | [2] -31.4% | [3] -7.3% | [4] -58.5% | [5] -32.5% | [6] -26.8%

CC1(C)C2CC[C@]3(C)C(C(=O)C=C4[C@@H]5C[C@@](C)(C(=O)O)CC[C@]5(C)CCC43C)[C@@]2(C)CC[C@@H]1OC1OC(C(=O)O)C(O)C(O)C1OC1OC(C(=O)O)C(O)C(O)C1O (stereo partly specified) (tested in a mixture with another compound)
inactive: [1] 5.65% | [2] -2.45% | [3] 2.7% | [4] -12.2% | [5] -3.55% | [6] -0.35%

O=C(Cc1ccccc1)NCO
inactive: [1] 2.95% | [2] 6.35% | [3] -9.6% | [4] -52.4% | [5] -3.5% | [6] 4.6%

CCCCCC1SCC(=O)N1c1nncs1 (stereo unspecified)
inactive: [1] -1.7% | [2] -21.1% | [3] 14.3% | [4] 5.85% | [5] 6.65% | [6] 12.5%

O=C1Nc2ccccc2N=NN1CCCl
inactive: [1] 22.2% | [2] 6.4% | [3] -2.85% | [4] 1.85% | [5] -7.3% | [6] -18.4%

CN(C)CC1CC(O)C(CN(C)C)CC1O (stereo unspecified)
inactive: [1] -6.2% | [2] -13.4% | [3] -20.2% | [4] -6.15% | [5] -6.25% | [6] -8.95%

O=C(O)/C(O)=C(/O)C(=O)O.[NH-]C1CCCCC1[NH-].[Pt+2]
inactive: [1] 27.3% | [2] 29.1% | [3] 28.4% | [4] 16.1% | [5] 26.9% | [6] 25.6%

CCCCCC(=O)Nc1cc(N)cc(C(=O)O)c1
inactive: [1] 4.25% | [2] 9.25% | [3] 9.5% | [4] -9.6% | [5] 0.1% | [6] -14.3%

N#Cc1cc2c(n(C3OC(CO)C(O)C(O)C3O)c1=S)CCCCC2 (stereo unspecified)
inactive: [1] -3.95% | [2] -16% | [3] -3.75% | [4] -0.75% | [5] 5.65% | [6] 24.1%

NC(=O)NC(CCl)NC(N)=O
inactive: [1] 6.6% | [2] -5.8% | [3] -2.05% | [4] 13.1% | [5] -3.55% | [6] -12.3%

CC(=O)Nc1ccc(Nc2nc(=O)[nH]c(=O)[nH]2)cc1
inactive: [1] -3.2% | [2] -12.6% | [3] 13.1% | [4] -0.55% | [5] -1.6% | [6] -32.6%
